# In the library only some 8.7% were active in any assay of this set; here they are far more common.
# Pf growth 48h = inhibits P. falciparum growth in the first generation, 48 h; P. falciparum luciferase growth in erythrocytes, 48 h; hit rate 5.9% among 310,000; Potency, µM (top dose mostly 28.7 µM), for the others: top-dose activity change, negative = inhibition, actives largely listed as inhibitors
#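 Growth was read as firefly luciferase luminescence after a 48 h, 37 C, 5% CO2 exposure of compounds to reporter-bearing P. falciparum cultures (0.1% parasitemia, 2% hematocrit final) in Albumax-supplemented RPMI 1640.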
# Vaccinia Venus = inhibitors of vaccinia virus (Venus reporter); Vaccinia virus Venus reporter expression, fluorescence; Potency, µM (series often up to 36.5 µM), for the others: at the top dose activity change, negative = inhibition, hits mostly inhibitors; hit rate 0.46% among 330,000; AID 720580; calls by dose curve; tested in A549 cells; further: nearly all actives have a fitted effect of over 30% in size
# Pf growth 96h = inhibits malaria parasite growth, 96 h; Potency, µM (titrated, usually from 28.7 µM), for the others: top-dose activity change, negative = inhibition, hits mostly inhibitors; AID 504834; hit rate 6.9% among 320,000; P. falciparum luciferase reporter growth, 96 h
#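 Infected RBCs, 2% Hct / 0.05% parasitemia final; luciferase-reporter P. falciparum; cpd 96 h, 37 C, 5% CO2; luciferase detection reagent; luminescence.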
# Vaccinia mCherry = inhibitors of vaccinia virus infection (mCherry reporter signal); Vaccinia virus mCherry reporter infection, fluorescence; Potency, µM (top dose mostly 36.5 µM), without a hit: top-dose activity change, negative = inhibition, actives largely listed as inhibitors; hit rate 0.63% among 310,000; AID 720579; calls by dose curve; tested in A549 cells; further: nearly all actives have a fitted effect of over 35% in size
# AMA1 RON2 block = disrupts binding of P. falciparum AMA1 to RON2; AlphaScreen AMA1-biotinylated RON2 peptide binding; Potency, µM (highest dose often 58.2 µM), without a hit: at the highest dose activity change, negative = inhibition, actives largely listed as inhibitors; hit rate 0.2% among 360,000; AID 720542;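 further: 0% = vehicle wells and -100% = peptide control; nearly all actives have a fitted effect of over 45% in size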
#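 AMA1 (3D7) with his tag at 25 nM final met compounds first, then biotinylated RON2 peptide at 25 nM; detection used donor plus acceptor beads, 10 µg/mL apiece, read by AlphaScreen after 30 min at room temperature.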
# * hit, by the source's call; i = inactive; ? = inconclusive; nt = not tested or not shown; [ ] = dose if it differs, or a comment. Unless noted, the call rests on the fitted dose curve; in most records, active means well fitted curve in the direction sought with a large enough effect; inconclusive means small, poorly fitted or top-dose-only effect, or another doubt; inactive means no such curve, though single readings can be large; an effect the other way counts as inactive or inconclusive. Unless noted, on the % scale 0 is the no-effect control and ±100 the full control effect; potency means the concentration at half of the fitted maximal effect.
SMILES,Pf growth 48h,Vaccinia Venus,Pf growth 96h,Vaccinia mCherry,AMA1 RON2 block
COc1ccc(S(=O)(=O)N2CCCCC2)cc1NC(=O)C1CSC2(C)CCC(=O)N12 (centres undefined),?,nt,10%,nt,10%
COc1ccc2c(c1OC)C(=O)OC2c1ccc(O)cc1 (centres undefined),nt,-16%,nt,-7%,nt
CCN(CC1COc2ccccc2O1)C(=O)c1ccc(Cl)c(S(=O)(=O)N2CC(C)OC(C)C2)c1 (centres undefined),?,-21%,-25%,-25%,-7%
CC(C)(C)c1ccc(C(=O)NNC(=S)NC(=O)c2cccnc2)cc1,13µM*,-14%,?,?,76%
O=C(CCCN1C(=O)/C(=C/c2ccccc2Cl)SC1=S)N1CCCC1,?,nt,9.3µM*,nt,-27%
Cc1cccc(C)c1OCC(=O)Nc1ccc2c(c1)OCCO2,27%,nt,12µM*,nt,0%
COc1cc(/C=C/c2cccc[n+]2C)ccc1OCC(=O)Nc1cccc(Cl)c1,0.93µM*,-2%,-8%,-12%,-10%
CCOC(=O)c1cnc(NCc2ccc(Cl)cc2)c2ccccc12,nt,-11%[7.34 µM],nt,-3%[7.34 µM],nt
C=CCN(C(=O)C1CSC2(C)CCC(=O)N12)c1nc(-c2ccccc2)cs1 (centres undefined),12µM*,?,?,-24%,-30%
CCCN(CCC)C(=O)Cn1nnc2sc(-c3ccccc3)cc2c1=O,nt,1%,nt,-5%,nt
O=C(Nc1cccc(Cl)c1)Nc1ccccc1OCc1cc(=O)n2ccccc2n1,nt,-20%,nt,-6%,nt
Brc1c(CSc2nc3ccccc3s2)nc2ncccn12,3%,-10%,3.3µM*,-23%,-7%
Clc1ccc(C[n+]2c(-c3ccccc3)cc(-c3ccccc3)cc2-c2ccccc2)cc1,0.37µM*,?,0.33µM*,-1%,-4%
Cc1ccc(CNC(=O)CCc2c(C)nc3c(-c4ccc(F)cc4)c(C)nn3c2C)cc1,nt,4%,nt,1%,nt
CCOC(=O)c1c(C)n(Cc2ccccc2)c2ccc(OCC(O)Cn3nc(C)cc3C)cc12 (centres undefined),12µM*,?,9%,-28%,6%
COc1cc(NC(=O)C2CCN(S(=O)(=O)c3ccc4c(c3)CCCC(=O)N4)CC2)cc(OC)c1,nt,4%,nt,0%,nt
CCC(C)NS(=O)(=O)c1ccc(N2CCCCS2(=O)=O)cc1 (centres undefined),nt,-8%,nt,-5%,nt
COc1ccc(/C=C/c2cc(-c3ccc(C)cc3)o[n+]2C)cc1,?,?,0.15µM*,?,-8%
O=C(N/N=C\c1ccc([N+](=O)[O-])o1)c1cncc(Br)c1,?,?,?,?,-3%
Cc1ccccc1OCC(O)CN1CCN(CC(O)COc2ccccc2C)CC1 (centres undefined),?,nt,1.5µM*,nt,-6%
CCOC(=O)c1[nH]c(C)c(C(=O)OCC(=O)N2CCc3ccccc32)c1C,nt,nt,?,nt,0%
CC(=O)Nc1cc(-c2ccc(N3CCN(C)CC3)cc2)cn2c(-c3ccccc3)cnc12,nt,-6%,nt,-21%,-21%
C[C@@H]1CC[C@]2(C(=O)O[C@@H]3O[C@H](CO)[C@@H](O)[C@H](O)[C@H]3O)CC[C@]3(C)C(=CCC4[C@@]5(C)CC[C@H](O[C@@H]6OC[C@H](O)[C@H](O[C@@H]7O[C@H](CO)[C@@H](O)[C@H](O)[C@H]7O)[C@H]6O)C(C)(C)C5CC[C@]43C)C2[C@]1(C)O (some centres undefined),nt,-4%,nt,i,6%
COc1ccc(CCNC(=O)C2CCN(c3ncnc4c3nc3n4CCCCC3)CC2)c(OC)c1,nt,-4%,nt,-15%,nt
Cc1ccc(-c2c[n+](CC(=O)Nc3ccccc3C)c3n2CCC3)cc1,?,-14%,6.6µM*,-13%,-15%
SMILES,Pf growth 48h,Vaccinia Venus,Pf growth 96h,Vaccinia mCherry,AMA1 RON2 block
COC(=O)CCN(c1ccccc1)S(=O)(=O)c1cc(-c2cc(C)no2)ccc1OC,?,-19%,10µM*,-24%,5%
CC(=O)c1ccc(N2CCN(c3ncnc4onc(C)c34)CC2)cc1,nt,-14%,nt,-28%,nt
O=C(COc1ccccc1F)Nc1ccccc1C(=O)OCc1cc(=O)n2nc(C3CC3)sc2n1,nt,-2%,nt,-12%,nt
CCOc1ccc(-c2cc(-c3nc(-c4cc(OC)c(OC)c(OC)c4)no3)[nH]n2)cc1Cl,nt,-12%,nt,-13%,nt
Cc1ccc(C(=O)C(NC(=O)c2ccco2)N2CCOCC2)cc1 (centres undefined),77%,-5%,20%,-4%,19%
O=C1C=C(c2ccccc2)OC2(CCCC2)O1,-4%,nt,?,nt,-4%
COc1ccccc1NS(=O)(=O)c1cc(NC(=O)Nc2ccc(Cl)cc2Cl)ccc1N1CCCCC1,?,-23%,?,-7%,7%
COc1ccc(S(=O)(=O)N2CCOCC2)cc1NC(=O)c1cccc2c(=O)c(C)c(-c3ccccc3)oc12,5.2µM*,-8%,2.1µM*,-13%,-5%
O=C(N/N=C/c1ccc([N+](=O)[O-])o1)c1ccc(O)cc1,1.7µM*,?,1µM*,13µM*,-7%
CN1CCN(C(=O)/C=C/c2cn(-c3ccccc3)nc2-c2ccc3c(c2)OCCO3)CC1,12µM*,?,?,?,2%
Clc1ccc(SCc2cc(N3CCOCC3)nc(-c3ccccn3)n2)cc1,?,?,?,7.9µM*,65%
CCN(CC)c1ccc(NC(=O)c2ccc(Br)o2)c(C)c1,7.4µM*,-12%,nt,-15%,?
CC(=O)NC1=NN(C(C)=O)C(C)(c2ccc3ccccc3c2)S1 (centres undefined),2.9µM*,-17%,69%,-23%,0%
COc1cccc(-c2cc(C(=O)N3CCN(S(=O)(=O)c4ccc(Br)cc4)CC3)[nH]n2)c1,-17%,-22%,13µM*,-25%,6%
CCn1c(SCC(=O)Nc2ccccc2-c2ccccc2)nnc1-c1ccoc1C,?,-21%,12µM*,-10%,-10%
Cc1ccc(CNC(=O)c2cc(-c3ccc(Cl)cc3)on2)cc1,nt,-3%,nt,-10%,nt
COCCN(CC(=O)Nc1ccccc1C(F)(F)F)C(=O)/C=C/c1ccc2ccccc2n1,?,nt,15µM*,nt,-1%
CN(C)c1ccc(C2Nc3cccc4cccc(c34)N2)cc1,nt,nt,3.7µM*,nt,-8%
CSc1ccc(C(=S)N2CCN(C)CC2)cc1,4%,-8%,46%,-21%,-6%
CCS(=O)(=O)NCc1ccc2c(c1)cc(C)n2C,?,2%,6.6µM*,-19%,-11%
CCCNC(=O)C1CCC(Cn2c(=O)c3sccc3n(CC(=O)N3CCCC3)c2=O)CC1 (centres undefined),nt,-11%,nt,-9%,nt
CN(C)C(=O)Nc1ccccc1CC[N+](=O)[O-],-6%,0%,17%,-6%,-27%
CCOC(=O)c1sc(=S)n(-c2ccc(C)cc2)c1SC,1.2µM*,131%,0.47µM*,0%,-7%
COc1ccc(-n2c(=O)c3ccccc3n(Cc3ccccc3C)c2=O)c(OC)c1,nt,-18%,nt,-18%,nt
CN(C)C(=O)N1CCCC(C(=O)NCc2ccccc2)C1 (centres undefined),20%,-6%,4%,-10%,6%
Cc1cc(C)nc(N/N=C2/CCSc3ccc(F)cc32)n1,?,-1%,10µM*,-7%,39%
COc1cc2nc(CCc3nc4cc(OC)c(OC)cc4[nH]3)[nH]c2cc1OC,nt,-3%,nt,i,nt
COCCNC(=O)CCCn1c(SCc2ccccc2Cl)nc2c(sc3ccccc32)c1=O,nt,-16%,nt,-12%,nt
COc1ccccc1C(=O)NCCC(=O)N1CCN(c2ccccc2O)CC1,12µM*,-21%,?,-11%,-5%

# High-throughput results from PubChem BioAssay.
